Measured values reported in PubChem BioAssay AID630 (Emory University Molecular Libraries Screening Center, 2007).
In all, about 88,000 compounds went through this assay and about 260 (0.3%) were called active. Shown is part of a subset that was picked to be rich in actives. Values without a mark were called inactive.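 The calls were made as follows: active = compounds that reduce the energy-transfer binding signal between the protein and its labelled peptide by more than half; inactive = the rest.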

Molecular target: Mothers against decapentaplegic homolog 3 (Homo sapiens) (UniProt P84022)
Sequence (P84022 whole entry, looked up): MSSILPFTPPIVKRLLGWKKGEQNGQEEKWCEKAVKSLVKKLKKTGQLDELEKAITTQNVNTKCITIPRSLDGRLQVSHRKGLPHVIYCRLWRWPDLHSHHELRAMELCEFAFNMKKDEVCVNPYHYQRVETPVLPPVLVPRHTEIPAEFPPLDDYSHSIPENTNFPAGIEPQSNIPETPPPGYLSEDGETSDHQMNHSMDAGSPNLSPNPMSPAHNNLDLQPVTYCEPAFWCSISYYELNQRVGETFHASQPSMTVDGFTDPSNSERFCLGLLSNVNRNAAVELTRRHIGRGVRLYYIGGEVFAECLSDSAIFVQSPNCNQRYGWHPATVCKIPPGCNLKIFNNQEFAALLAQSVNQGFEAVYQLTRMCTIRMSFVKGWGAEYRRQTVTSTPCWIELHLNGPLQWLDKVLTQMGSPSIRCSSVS
Assay: Smad3/FoxH1 peptide binding inhibitors, primary screen, biochemical, TR-FRET (AID 630);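 also: 0% = Smad3 plus labelled peptide maximal FRET and 100% = peptide-only background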
Settings: TR-FRET Smad3/Dy647-FoxH1 peptide binding, europium anti-His; at 25 µM; stronger effect = higher value

| SMILES | inhibition |
| --- | --- |
| C=C[C@@H]1CN2CC[C@H]1C[C@@H]2[C@H](O)c1ccnc2ccccc12 | -9.04% |
| O=C1C[C@@H]2OCC=C3CN4CC[C@]56c7ccccc7N1[C@H]5[C@H]2[C@H]3C[C@H]46 (tested in a mixture with another compound) | -5.82% |
| c1cc2c(cc1CCNC1CCCCCC1)OCO2 | -10.4% |
| Cc1ccc(S(=O)(=O)O[C@H]2CN3CCC2CC3)cc1 | 67.3% (active) |
| CC[C@@](O)(C(=O)O)c1cc2n(c(=O)c1CO)Cc1cc3ccccc3nc1-2 | -1.51% |
